# Assay results: PubChem BioAssay (NCATS)
# A number with no mark means an inactive call. Records with an inconclusive call do not appear. Entries that show only a call come without a potency. The source made the active and inactive calls. Unless noted, calls come from the whole dose curve; as a rule, active = well fitted curve in the direction sought with a large enough effect; inconclusive = small, poorly fitted or top-dose-only effect, or another doubt; inactive = no such curve, though single readings can be large; an effect the other way counts as inactive or inconclusive.
# Legend:
# [1] = Cellular Toxicity (caspase-3) Jurkat (AID 655); details: Jurkat caspase-3 activation, luminescence; caspase-3 activation: at 92.2 µM (top of the series), DMSO = 0%, tamoxifen = 100%;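 note: cells exposed to compound for 16 h at 37 °C before reading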
# Method in brief: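 5000 Jurkat cells/well; compound 16 hr, 37 °C; Caspase-Glo 3/7 added, 20 min RT; luminescence read. Norm: DMSO = 0%, tamoxifen 100 uM = 100%. AC50, Hill model.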
# [2] = Cellular Toxicity (caspase-3) HUV-EC-C (AID 656); details: HUV-EC-C cells, caspase-3 activation (apoptosis), vehicle = 0, 100 µM tamoxifen = 100%; series mostly up to 92.2 µM
# Method in brief: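 qHTS; HUV-EC-C, 1000 cells/well; 5 hr settle, 16 hr cmpd, 37°C; Caspase-Glo 3/7, 20 min RT; luminescence. Norm: DMSO = 0%, tamoxifen 100 uM = 100%. Hill-fit AC50.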
# [3] = Cellular Toxicity (caspase-3) SHSY5Y (AID 657); details: SH-SY5Y caspase-3 activation, DMSO zero, 10 µM staurosporine = 100%; series mostly up to 91.7 µM
# Method in brief: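 qHTS, SH-SY5Y, 1500 cells/well, 5 h pre-incubation 37 °C; compound 16 h 37 °C; Caspase-Glo 3/7 1 h RT; luminescence. Norm.: DMSO = 0, 10 uM staurosporine = 100%. Hill fit → AC50.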
# [4] = Cellular Toxicity (caspase-3) MRC-5 (AID 659); details: MRC-5 cells, luminescence, normalized: DMSO 0%, 10 µM staurosporine 100%; series mostly up to 91.7 µM
# Method in brief: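 MRC-5 fibroblasts, 1500/well; 16 h cpd, 37 °C; Caspase-Glo 3/7, 1 h RT; lumi read. Norm: DMSO = 0%, 10 uM staurosporine = 100%. Hill-fit AC50 from qHTS conc-response.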
# [5] = Cellular Toxicity (caspase-3) Mesangial (AID 660); details: mesangial cells, normalized: DMSO 0%, 100 µM tamoxifen 100%; series mostly up to 91.7 µM;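 note: combined caspase 3 and 7 activity read by Caspase-Glo luminescence; cells exposed to compound for 16 h before the caspase read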
# Method in brief: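 AC50 values come from Hill-equation fits of caspase 3/7 activation, measured as Caspase-Glo luminescence in human glomerular mesangial cells exposed to compound for 16 h at 37 °C; 100% set by 100 uM tamoxifen.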
# [6] = Cellular Toxicity (caspase-3) SK-N-SH (AID 661); details: SK-N-SH caspase-3 activation, qHTS; series mostly up to 91.7 µM
# Method in brief: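 Apoptosis readout in SK-N-SH neuroblastoma: Caspase-Glo 3/7 luminescence following 16 hr treatment in complete culture medium. Normalization used DMSO and 10 uM staurosporine controls.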
# [7] = Cellular Toxicity (caspase-3) Hek293 (AID 664); details: HEK293 caspase-3 activation, DMSO = 0%, 100 µM tamoxifen = 100%; at 92.2 µM (top of the series);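 note: cells exposed to compound for 16 h at 37 °C before readout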
# Method in brief: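 Apoptosis readout: Caspase-Glo 3/7 signal in human HEK293 cells following 16-hour compound incubation. Responses scaled between DMSO baseline and 100 uM tamoxifen.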
# [8] = Cellular Toxicity (caspase-3) N2a (AID 665); details: N2a cells, luminescence, normalized: DMSO 0%, 10 µM staurosporine 100%; series mostly up to 92.2 µM;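 note: compound exposure lasted 16 h at 37 °C before readout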
# Method in brief: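 Concentration-response qHTS: compound-induced caspase-3/7 luminescence in N2a cells (16 h, 37 °C), relative to DMSO and 10 uM staurosporine controls; AC50 obtained using the standard Hill equation.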
# [9] = Cellular Toxicity (caspase-3) NIH 3T3 (AID 666); details: NIH 3T3 caspase-3 activation, apoptosis/toxicity; series mostly up to 92.2 µM;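 note: caspase signal read after 16 h compound exposure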
# Method in brief: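 Activity: caspase-3/7 induction, NIH 3T3 cells, 16 hr treatment at 37°C, luminescent Caspase-Glo detection; AC50 via Hill equation.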
# [10] = Cellular Toxicity (caspase-3) Renal Proximal Tubule (AID 667); details: renal proximal tubule cells; series mostly up to 91.7 µM;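 note: cells exposed to compound for 16 hours at 37 °C before detection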
# Method in brief: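 AC50 derived by standard Hill fit of concentration-response data, normalized between DMSO basal and 10 uM staurosporine as 100% stimulation. Cells: primary rat kidney proximal tubule, 16 h treatment at 37 °C.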
# [11] = Cell Viability - LYMP2-001 (AID 921); details: LYMP2-001 lymphoblastoid cell viability; series mostly up to 92.2 µM;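 note: cells exposed to compound for 24 h at 37 °C; nearly all actives have a fitted effect of over 70% in size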
# Method in brief: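 Steps: seed 2500 lymphoblastoid cells/well; 5 hr, 37 C; add compound; 24 hr, 37 C; CellTiter-Glo reagent, 30 min room temperature; read luminescence. Concentration-response modeled by Hill equation for AC50.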
# [12] = Cell Viability - LYMP1-002 - Assay at 16 hr (AID 948); details: LYMP1-002 lymphoblastoid cell viability; series mostly up to 92.2 µM
# Method in brief: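 Seed 2500 LYMP1-002 cells per well in complete medium and hold 5 hr at 37 C. Add compound across a concentration series and incubate 16 hr at 37 C. Add CellTiter-Glo, wait 30 min at room temperature, read luminescence.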
# [13] = qHTS assay for small molecule disruptors of the mitochondrial membrane potential - 5 hr assay (AID 651755; calls by dose curve; note: nearly all actives have a fitted effect of over 40% in size; note: potency is the fitted concentration of half-maximal effect); details: JC-1-type ratio dye; series mostly up to 92.2 µM
# Method in brief: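 Read-out: ratiometric Mito-MPS fluorescence, green monomer (ex 490/em 535) vs red mitochondrial aggregate (ex 540/em 590). HepG2 cells treated 5 hr at 37C before 30 min dye loading.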
# [14] = target: Tumor necrosis factor (Homo sapiens) (UniProt P01375); test: qHTS assay to identify small molecules that stimulate Tumor Necrosis Factor-alpha (TNF-alpha) secretion (AID 651757; active = well fitted curve in the direction sought with a large enough effect in the signal ratio; the % refers to the signal ratio); details: Human cells, HTRF 665/615 ratio; series mostly up to 92.2 µM
# Tumor necrosis factor (Homo sapiens), sequence (P01375 whole entry, looked up): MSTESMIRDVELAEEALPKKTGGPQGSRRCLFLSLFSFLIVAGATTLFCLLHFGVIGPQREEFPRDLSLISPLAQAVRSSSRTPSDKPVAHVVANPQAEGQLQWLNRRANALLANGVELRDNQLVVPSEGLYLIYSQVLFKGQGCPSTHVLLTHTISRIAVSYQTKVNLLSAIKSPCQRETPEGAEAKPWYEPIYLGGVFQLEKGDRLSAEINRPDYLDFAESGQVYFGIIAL
# Method in brief: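 Using 3000 THP-1 cells per well, compounds and controls were applied for 17 hrs at 37 C. Detection followed with two labeled anti-TNF-alpha antibodies (cryptate donor, XL665 acceptor) for 3 hr at room temperature, measured by TR-FRET.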
# [15] = target: Peroxisome proliferator-activated receptor alpha (Homo sapiens) (UniProt Q07869); test: qHTS assay for small molecule agonists of the peroxisome proliferator-activated receptor alpha (PPARalpha) signaling pathway (AID 651778); details: PathHunter PPARalpha complementation, chemiluminescence, 6 h; hits give high values
# Peroxisome proliferator-activated receptor alpha (Homo sapiens), sequence (Q07869 whole entry, looked up, the tested form may be a part): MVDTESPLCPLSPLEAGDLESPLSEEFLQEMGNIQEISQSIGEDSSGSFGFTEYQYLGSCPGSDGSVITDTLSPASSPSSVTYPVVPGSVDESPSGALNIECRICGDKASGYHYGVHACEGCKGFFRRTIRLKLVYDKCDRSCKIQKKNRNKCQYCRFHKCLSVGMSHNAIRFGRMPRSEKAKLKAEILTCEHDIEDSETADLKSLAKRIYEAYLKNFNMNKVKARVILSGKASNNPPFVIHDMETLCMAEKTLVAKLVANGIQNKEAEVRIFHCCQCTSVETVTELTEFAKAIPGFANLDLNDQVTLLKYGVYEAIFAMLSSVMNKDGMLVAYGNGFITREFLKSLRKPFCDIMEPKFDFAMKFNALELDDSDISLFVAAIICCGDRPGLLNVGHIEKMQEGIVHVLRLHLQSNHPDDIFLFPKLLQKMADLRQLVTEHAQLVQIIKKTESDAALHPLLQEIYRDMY
# Method in brief: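 Enzyme-fragment complementation assay in which ligand-bound PPARalpha translocates and forms an active enzyme that generates chemiluminescence. Cells were plated overnight, exposed to compound for 6 hr at 37 C, and then given detection reagent for 60 min at room temperature.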
# [16] = qHTS assay for small molecule agonists of the antioxidant response element (ARE) signaling pathway measured by Nrf2-dependant transcriptional activity - cell viability counter screen (AID 720653; active = well fitted curve in the direction sought with a large enough effect in the repeat runs; an effect the other way counts as inactive or inconclusive); details: ARE-bla HepG2 viability, CellTiter-Glo ATP luminescence, 16 h; hits give low values
# Method in brief: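 ARE-bla HepG2 cells treated with compounds for 16 h at 37C; this counter screen measures viability as intracellular ATP by CellTiter-Glo luminescence after 30 min at room temperature.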
# [17] = qHTS assay for cell viability of HEK293 cells (AID 743288); details: ATP luminescence (CellTiter-Glo), 18 h, hits give low values; note: nearly all actives have a fitted effect of over 50% in size
# Method in brief: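 Viable-cell counts were inferred from luciferase-based ATP content in HEK293 cells seeded at 2,000/well, pre-incubated ≥5 h, then dosed with DMSO-solubilised compounds for 18 h at 37 C.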
# [18] = qHTS assay for cell viability of the p53RE-bla HCT-116 cell line (AID 743292); details: p53RE-bla HCT-116 viability, ATP luminescence, 16 h; series mostly up to 95 µM; note: nearly all actives have a fitted effect of over 55% in size
# Method in brief: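 CellSensor p53RE-bla HCT-116 cells, 4,000/well, preincubated 5 h at 37 C, then exposed to compounds in DMSO for 16 h at 37 C. Viability read as CellTiter-Glo luminescence (intracellular ATP) after 30 min at room temperature.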
# [19] = target: Nuclear receptor subfamily 1 group I member 2 (Rattus norvegicus) (UniProt Q9R1A7); test: qHTS assay for small molecule activators of the rat pregnane X receptor (rPXR) signaling pathway (AID 651751; call rule not given here); details: rPXR reporter cells, luciferase (One-Glo), 24 h
# Nuclear receptor subfamily 1 group I member 2 (Rattus norvegicus), sequence (Q9R1A7 whole entry, looked up): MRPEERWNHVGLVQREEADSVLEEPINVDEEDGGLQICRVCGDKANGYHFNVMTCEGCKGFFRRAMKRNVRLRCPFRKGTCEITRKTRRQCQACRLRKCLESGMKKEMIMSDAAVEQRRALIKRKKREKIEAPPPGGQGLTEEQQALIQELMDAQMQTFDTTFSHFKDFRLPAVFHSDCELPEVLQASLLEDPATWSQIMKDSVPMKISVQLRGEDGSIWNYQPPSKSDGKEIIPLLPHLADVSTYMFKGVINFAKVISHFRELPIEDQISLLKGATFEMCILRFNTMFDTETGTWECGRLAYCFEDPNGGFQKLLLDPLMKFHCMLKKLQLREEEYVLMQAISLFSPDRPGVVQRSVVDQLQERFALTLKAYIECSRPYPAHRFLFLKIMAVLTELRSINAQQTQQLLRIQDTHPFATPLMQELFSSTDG
# [20] = qHTS assay for small molecule activators of the human pregnane X receptor (PXR) signaling pathway (AID 720659; call rule not given here); details: DPX-2 HepG2 CYP3A4-luciferase, 24 h; series mostly up to 92.3 µM
Structure (SMILES),caspase-3 activation [1],outcome [2],outcome [3],outcome [4],outcome [5],Potency [6],caspase-3 activation [7],outcome [8],Potency [9],outcome [10],Potency [11],outcome [12],Potency [13],outcome [14],max response [15],max response [16],max response [17],Potency [18],max response [19],outcome [20]
C(CCOCC1CO1)COCC1CO1 (stereo not given),15.1%,inactive,inactive,inactive,inactive,inactive,0.467%,inactive,inactive,inactive,inactive,inactive,inactive,inactive,-0.765%,15.2%,-15.1%,inactive,2.78%,inactive
CCCCCc1cc(O)cc(O)c1,1.33%,inactive,inactive,inactive,inactive,inactive,1.25%,inactive,inactive,inactive,inactive,inactive,37.6 µM (active),inactive,-5.69%,8.35%,-5.2%,inactive,-1.86%,inactive
c1ccoc1,0.558%,inactive,inactive,inactive,inactive,inactive,-1.2%,inactive,inactive,inactive,inactive,inactive,inactive,inactive,0.928%,9.49%,0.0286%,inactive,3.47%,inactive
